38 molecules from the supplement of paper PMC4894684 can be followed below.

SMILES strings stand for the structures. Counter-ions that a name gives are not always drawn. ± gives the standard deviation of the averaged measurements. A value given as a limit tells only on which side of the number the result lay.

This experiment deals with Toxoplasma gondii RH (in HFF). Put plainly: parasite growth relative to the screen mean (all compounds = 100%); higher = less inhibition of parasite growth. The conditions noted are these: 5 µM; 72 h; oxygen 21 %. The gist of the method: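 Confluent human foreskin fibroblasts in 96-well plates received library compounds by pin transfer at 5 µM final, taken from 10 mM DMSO stocks. Within 2 h the cells were infected with RH β-Gal–GFP Toxoplasma at MOI 1:5 and cultured 72 h at 21% O2. A CPRG β-Gal assay read against in-plate standard curves gave parasite number, and growth is stated relative to the screen mean, where all compounds = 100%, averaged across two screens.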
Molecule `C[C@H]1CCC/C=C/[C@@H]2C[C@H](O)C[C@H]2[C@H](O)/C=C/C(=O)O1` [Brefeldin A] yielded a parasite growth below 0%.
Under `CC(C)(Cc1c[nH]c2ccc(Cl)cc12)NCCOc1ccccc1OCC1CC1` stands below 0%; under `Fc1ccc(C(OCCN2CCN(C/C=C/c3ccccc3)CC2)c2ccc(F)cc2)cc1`, 32.9 ± 3.4%; under `O=C(O)C1=CCCN(CCOC(c2ccc(C(F)(F)F)cc2)c2ccc(C(F)(F)F)cc2)C1` [CI 966 hydrochloride], 137 ± 5.2%.
With `O=c1[nH]oc2c1CCNC2` [THIP hydrochloride] the figure was 119 ± 21%.
Under `CC(CN)CC(=O)O` (stereo not drawn) [3-Methyl-GABA] stands 119 ± 4.7%; under `Clc1cccc(SC2CCNCC2)n1` [Anpirtoline hydrochloride], 76.4 ± 27%.
Molecule `C=C(C)CN1CC[C@@]23c4c5ccc(O)c4O[C@H]2c2[nH]c4ccccc4c2C[C@]3(O)C1C5` [SDM25N hydrochloride] showed a parasite growth of 77.5 ± 21%.
With `c1ccc2c(c1)[I+]c1ccccc1-2` [Diphenyleneiodonium chloride] the figure was below 0%.
With `Oc1ccc2c3c1O[C@H]1c4[nH]c5c(c4C[C@@]4(O)[C@@H](C2)N(CC2CC2)CC[C@]314)C[C@@]1(O)[C@H]2Cc3ccc(O)c4c3[C@@]1(CCN2CC1CC1)[C@H]5O4` [nor-Binaltorphimine dihydrochloride] the figure was 123 ± 3.2%; with `CC(=O)[C@H]1CC[C@H]2[C@@H]3CC[C@H]4C[C@](C)(O)CC[C@]4(C)[C@H]3CC[C@]12C` [Ganaxolone], 147 ± 17%.
With `c1ccc(C2CC2)c(OCC2=NCCN2)c1` [Cirazoline hydrochloride] the figure was 91.7 ± 19%; with `C=CCN1C[C@H](C)N([C@H](c2ccc(C(=O)N(CC)CC)cc2)c2cccc(O)c2)C[C@H]1C`, 110 ± 22%.
`CCOC(=O)c1ncn2c1CN(C)C(=O)c1cc(N=[N+]=[N-])ccc1-2` returned a parasite growth of 60 ± 14%.
With `NC1(c2ccccc2Cl)CCCCC1=O` (stereo not drawn) [Norketamine hydrochloride] the figure was 86.9 ± 27%; with `COc1cc(N)c(Cl)cc1C(=O)NC1CN2CCC1CC2` (stereo not drawn) [Zacopride hydrochloride], 142 ± 12%; with `C[C@H](N)Cc1cnc[nH]1` [(S)-(+)-a-Methylhistamine dihydrobromide], 113 ± 11%.
With `N=C(NCc1ccc(Cl)cc1)SCCCc1c[nH]cn1` [Clobenpropit dihydrobromide] the figure was 106 ± 11%.
With `C[C@@]12C(=O)OC(=O)[C@]1(C)[C@H]1CC[C@@H]2O1` [Cantharidin] the figure was 68.8 ± 46%.
Regarding `CC1=NN=C(c2ccc(N)cc2)c2cc3c(cc2C1)OCO3`, the parasite growth was determined as 47.2 ± 4.7%.
With `CC[C@@H](CO)NC(=O)[C@@H]1C=C2c3cccc4c3c(cn4C)C[C@H]2N(C)C1` [Methysergide maleate] the figure was 189 ± 24%; with `CNCCc1cnc[nH]1` [N α-Methylhistamine dihydrochloride], 102 ± 1.5%.
Under `Cc1onc(O)c1CC(N)C(=O)O` (racemic) stands 107 ± 41%; under `CCN(CC)CCO[C@H]1CC[C@@]2(C)C(=CC[C@@H]3[C@@H]2CC[C@]2(C)C(=O)CC[C@@H]32)C1`, 79.6 ± 24%.
With `CC(=O)N(C)c1cccc(-c2ccnc3c(C(=O)c4cccs4)cnn23)c1` [Indiplon] the figure was 79.5 ± 17%; with `CC[C@@]1(O)C(=O)OCc2c1cc1n(c2=O)Cc2cc3ccccc3nc2-1` [Camptothecin], 181 ± 36%; with `Cc1[nH]c2ccc(Cl)cc2c1C1=CCNCC1`, 129 ± 8.1%.
Turning to `C/C(O)=C(\C#N)C(=O)Nc1cc(Br)ccc1Br`, the parasite growth worked out at 130 ± 7.2%.
Under `CC(=O)NCCc1c[nH]c2ccccc12` [N-Acetyltryptamine] stands 146 ± 7.5%; under `C[N+]1(C)CCc2cc3c(cc2[C@H]1[C@@H]1OC(=O)c2c1ccc1c2OCO1)OCO3` [(-)-Bicuculline methochloride], 120 ± 37%; under `C[C@H](N)Cn1ccc2cc(F)c(Cl)cc21` [Ro 60-0175 fumarate], 115 ± 28%.
With `CN1CCC(c2c[nH]c3ccc(O)cc23)CC1` the figure was 177 ± 16%.
Molecule `CN(C(=O)Cc1ccc(Cl)c(Cl)c1)[C@H](CN1CCCC1)c1ccccc1` [ICI-199,441 hydrochloride] gave a parasite growth of 49.6 ± 10%.
With `C1CCc2nnnn2CC1` [Pentylenetetrazole] the figure was 110 ± 22%; with `CN1[C@@H]2CC[C@H]1CC(OC(=O)N1Cc3ccccc3NC1=O)C2` (stereo partly drawn) [DAU 5884 hydrochloride], 97.7 ± 16%; with `CN1C[C@H](CNC(=O)OCc2ccccc2)C[C@@H]2c3cccc4c3c(cn4C)C[C@H]21` [Metergoline], 71 ± 0.52%.
With `C[N+]1(C)CCc2cc3c(cc2C1C1OC(=O)c2c1ccc1c2OCO1)OCO3` (single isomer, unassigned; (-)) [(-)-Bicuculline methobromide] the figure was 131 ± 20%.
Under `N.N.[Cl][Pt][Cl]` [Cisplatin] stands 144 ± 80%.
